Sampled rows, rich in hits. Any-hit rate of the full collection: about 14%.
FBPA Giardia inh: blocks Giardia fructose-bisphosphate aldolase activity. A8B2U2. purified Giardia FBPA. Potency, µM (doses to about 59.6 µM), most hits filed as inhibitors. 290,000 compounds, 0.71% hits. AID 2451; also: nearly all actives have a fitted effect of over 55% in size
Target sequence (A8B2U2 whole entry, looked up): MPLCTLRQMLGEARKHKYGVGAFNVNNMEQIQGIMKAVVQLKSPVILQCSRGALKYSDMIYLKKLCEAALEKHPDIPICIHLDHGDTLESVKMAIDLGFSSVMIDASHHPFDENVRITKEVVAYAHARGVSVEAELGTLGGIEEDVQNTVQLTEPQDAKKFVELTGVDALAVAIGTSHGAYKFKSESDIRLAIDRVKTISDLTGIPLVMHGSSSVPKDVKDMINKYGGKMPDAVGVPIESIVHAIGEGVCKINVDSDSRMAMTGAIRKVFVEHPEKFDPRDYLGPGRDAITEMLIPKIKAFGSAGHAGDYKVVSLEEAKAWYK
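Giardia FBPA (40 nM reagent) was preincubated 10 min at RT with compound (up to 57.5 uM final), then substrate plus GAPDH/TPI/NAD/arsenate coupling system with diaphorase/resazurin was added; resorufin fluorescence (525/598 nm) was read after 20 min.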
Pf growth 48h: inhibits P. falciparum growth in the first generation, 48 h; P. falciparum luciferase growth in erythrocytes, 48 h; Potency, µM (highest dose often 28.7 µM), most hits filed as inhibitors; 310,000 compounds, 5.9% hits; AID 504832
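A one-generation exposure of luciferase-tagged malaria parasites in RPMI 1640/Albumax erythrocyte culture, 37 C and 5% CO2. Inhibition is inferred from decreased luminescence after adding detection reagent.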
Sm TGR block: S. mansoni TGR enzyme inhibition | Q962Y6 | purified TGR, DTNB reduction, TNB absorbance 405 nm | Potency, µM (highest dose often 114 µM), most hits filed as inhibitors | 360,000 compounds, 3% hits; also: nearly all actives have a fitted effect of over 60% in size
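TGR 20 nM + NADPH 100 uM (dispensed conc.), cpd preinc 15 min RT; start with NADPH (500 uM addition) then DTNB (15 mM addition). Kinetic TNB absorbance, 405 nm filter. Four-parameter Hill fit across titration.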
Pf growth 96h: P. falciparum growth inhibition at 96 hours | P. falciparum luciferase reporter growth, 96 h | Potency, µM (series often up to 28.7 µM), hits mostly inhibitors | 320,000 compounds, 6.9% hits
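Parasite growth measured via integrated firefly luciferase reporter in P. falciparum. Infected erythrocytes at 2% hematocrit, 0.05% parasitemia final were treated 96 hours at 37 C under 5% CO2, and luminescence was read.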
HCMV inh: blocks human cytomegalovirus replication | HFF cells, HCMV-luciferase reporter, 72 h; active compounds read low | activity change, negative = inhibition, % at 57.5 µM | 410,000 compounds, 4.5% hits | AID 1259415; in the data active = activity change below about -60%; inconclusive = no clear call, values can overlap the other calls; inactive = above about -39%
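Human foreskin fibroblasts infected with luciferase-reporter HCMV at MOI 1 PFU/cell, compounds at two doses. Luciferase measured 72 h post infection; normalized to buffer-only basal and Salinomycin (10uM) controls.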
A number is an active result; . = inactive; ? = inconclusive; / = not tested or not shown; [ ] = another dose, or the depositor's remark. Unless noted, calls follow the shape of the dose curve; as a rule, active = well fitted curve in the direction sought with a large enough effect; inconclusive = small, poorly fitted or top-dose-only effect, or another doubt; inactive = no such curve, though single readings can be large; an effect the other way counts as inactive or inconclusive.

SMILES	FBPA Giardia inh	Pf growth 48h	Sm TGR block	Pf growth 96h	HCMV inh
COC(=O)c1cccnc1-n1c(=O)c2cccnc2n(CC(=O)Nc2ccc(Br)cc2)c1=O	.	?	.	.	.
Cc1ccc(-n2c(SCC(=O)NCC3CCCO3)nnc2-c2ccoc2C)cc1 (centres undefined)	.	/	.	/	.
Cc1nnc(N/N=C/c2c(O)n(-c3cccc(C(F)(F)F)c3)c(=O)c3ccccc23)[nH]c1=O	.	6.57µM	.	?	.
CC(=O)OCC1OC(n2cnc3c(Cl)nc(Cl)nc32)C(OC(C)=O)C1OC(C)=O (centres undefined)	.	/	/	/	/
N#Cc1ccc(OCC(=O)N2CCN(c3ccc(C(F)(F)F)cn3)CC2)cc1	/	?	.	4.1µM	?
CC(C)Oc1ccc(F)cc1-c1cc(C(=O)NCc2ccc(F)cc2)[nH]n1	/	/	/	/	.
CCCSc1cc(NCCOC(=O)CCC)c([N+](=O)[O-])c2nonc12	.	.	2µM	.	?
Cc1ccc(NC(=O)Cn2ccn(-c3ccc(F)c(F)c3)c(=O)c2=O)cc1C	/	/	.	/	.
O=C(NCc1ccccn1)c1cccc(S(=O)(=O)NCc2ccccc2)c1	/	.	.	.	.
OC1CCN(c2c3c(nc4cc(-c5ccc(F)cc5)nn24)CCC3)CC1	.	?	.	?	.
O=C(Cn1nc(-c2ccc(Cl)cc2)ccc1=O)N1CCN(c2ccccc2)CC1	.	.	.	?	.
CCC(Cc1ccccc1)NC(=O)/C=C/c1ccco1 (centres undefined)	.	.	10µM	.	.
COc1ccc(S(=O)(=O)N(C(=O)c2ccco2)c2cc3sc(=O)oc3c3ccccc23)cc1	?	?	.	.	?
CCn1c(SCC(=O)Nc2ccc(C)cc2)nc2sc3c(c2c1=O)CCN(C)C3	/	3.7µM	.	0.37µM	?
CCOC(=O)c1nncc(-c2ccccc2)n1	/	.	.	?	.
Cc1ccc(-n2c(Cc3cccn3C)nnc2SCC(N)=O)cc1	.	.	.	.	.
Cc1c(C(=O)Nc2ccc(Br)cc2F)oc2ccc(S(=O)(=O)N3CCCCC3)cc12	/	/	.	/	.
Cc1ccc(Cn2nnnc2CN2CCC(NC(=O)c3ccc(Br)cc3)CC2)cc1	.	3.7µM	.	?	.
Cc1ccc(-n2cc(CN3CCC(O)(c4ccccn4)CC3)c(-c3ccc(F)cc3)n2)cc1	.	4.65µM	?	2.33µM	?
CC(c1nc2ccccc2n1Cc1ccccc1)N1CCCCC1 (centres undefined)	.	?	.	?	-67
Cc1cc(C)c(NS(=O)(=O)c2ccccc2)c(C)n1	/	/	/	/	.
O=C(CSc1nc2ccccc2n1CCc1ccccc1)N1CCOCC1	.	.	.	?	-68
C(=N\N(Cc1ccccc1)c1ccccc1)/c1cccnc1	.	13µM	.	.	.
O=C(NC1CC1)C1=NOC(CNc2ncc(C(F)(F)F)cc2Cl)C1 (centres undefined)	.	/	.	11.7µM	.
COc1cccc(C(=O)Nc2nc(-c3nnn(-c4ccccc4C(F)(F)F)c3C)ns2)c1	/	/	.	/	-76.0
SMILES	FBPA Giardia inh	Pf growth 48h	Sm TGR block	Pf growth 96h	HCMV inh
CCOc1c(Br)cc(CNc2ccc(N3CCOCC3)cc2)cc1OC	.	.	.	?	.
CC(C)CN(C(=O)CSc1nn(-c2ccc(Cl)cc2)c(=S)s1)C1CCS(=O)(=O)C1 (centres undefined)	.	8.3µM	.	?	.
COc1ccc(CNC(=O)C(CCSC)NS(=O)(=O)c2ccccc2F)cc1 (centres undefined)	.	.	.	.	.
CC(C)(C)C(=O)N1CCN(c2ccc(NC(=O)c3ccc4c(c3)OCCO4)cc2)CC1	.	?	.	.	-68
Cc1c(Br)ccc(NC(=O)CCN2C(=O)C3C4CCC(C4)C3C2=O)c1C (centres undefined)	.	.	.	.	.
CC1(c2ccccc2)NC(=O)N(CC(=O)NCCC2=CCCCC2)C1=O (centres undefined)	.	.	.	.	-69
COc1ccc(-c2ccnc3nc(N4CCN(c5ccccc5)CC4)nn23)cc1	.	?	.	9.28µM	.
CC1(C)CC(=O)C2=C(C1)OC(N)=C(C#N)C2CCc1ccccc1 (centres undefined)	.	.	.	?	.
O=C(COC(=O)CNS(=O)(=O)c1ccc(Br)cc1Cl)NC1CCCC1	/	.	.	.	.
Cc1c(OCC(=O)N[C@H](C(=O)O)c2ccccc2)ccc2c3c(c(=O)oc12)CCCC3	.	.	.	.	.
CC1(Cc2cc(Cl)ccc2C(F)(F)F)C(=O)Nc2ccc(-c3ccc(F)c(Cl)c3)cc21 (centres undefined)	/	/	/	/	-63
CCOC(=O)c1cccc2c1-c1ccccc1/C2=N/O	.	?	.	.	-71
COC(=O)c1ccc(Cn2c(C)c(C(=O)Nc3cccc(Oc4ccccc4)c3)sc2=O)o1	/	/	/	/	.
